Measurements as given in PubChem BioAssay AID1159580 (chemical genetic matrix, 2015).
Screen size: about 5,500 compounds; about 2,000 (36%) were called active. About 18% were inconclusive and are not listed. Cut-off read from the data, not from the text of the source: active = normalized growth mostly below about 0.91 (no sharp cut-off); inconclusive = no clear call, values can overlap the other calls; inactive = mostly above about 0.92. The list shows a part of the results.

Assay: chemical genetic growth profiling, strain panel (AID 1159580);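 note: tested at 20 µM; growth read once vehicle control cultures reached saturation at 30 °C; 1 = growth at the plate median or of vehicle wells; lower values mean less growth of the strain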
Settings: S. cerevisiae deletion strains, growth OD

Measured: normalized growth

Cc1onc2c(=O)n(-c3ccccc3)nc(-c3ccccc3)c12
inactive: locus YAL013W, strain DEP1, active compounds read low 0.98 | locus YBR229C, strain ROT2, active compounds read low 0.983 | locus YCL061C, strain MRC1, active compounds read low 0.98 | locus YDL101C, strain DUN1, active compounds read low 0.954 | locus YDL134C, strain PPH21, active compounds read low 0.981 | locus YDR150W, strain NUM1, active compounds read low 0.934 | locus YEL061C, strain CIN8, active compounds read low 0.968 | locus YGR078C, strain PAC10, active compounds read low 0.947 | locus YHR087W, strain rtc3, active compounds read low 0.978 | locus YJR043C, strain POL32, active compounds read low 1.01 | locus YLR058C, strain SHM2 (second series), active compounds read low 0.984 | locus YML094W, strain GIM5, active compounds read low 0.978 | locus YMR219W, strain ESC1, active compounds read low 0.955 | locus YMR263W, strain SAP30, active compounds read low 0.974 | locus YNL153C, strain GIM3, active compounds read low 1 | locus YNL298W, strain CLA4 (second series), active compounds read low 0.911 | locus YNR030W, strain Alg12, active compounds read low 0.945 | locus YPL055C, strain LGE1, active compounds read low 1.02 | locus YPL241C, strain CIN2, active compounds read low 0.959 | locus YPR135W, strain CTF4, active compounds read low 0.68
active: locus YHR030C, strain SLT2, active compounds read low 0.517 | locus YJR075W, strain HOC1, active compounds read low 0.622 | locus YLR039C, strain RIC1, active compounds read low 0.57 | locus YLR085C, strain ARP6, active compounds read low 0.769 | locus YLR262C, strain YPT6, active compounds read low 0.574 | locus YMR307W, strain GAS1, active compounds read low 0.568 | locus YNL322C, strain KRE1, active compounds read low 0.929
